Epigenetic derep: epigenetic control regulation, reporter derepression; murine LDR cells, GFP reporter derepression, 30 h; Potency, µM (highest dose often 53.9 µM), without a hit: top-dose GFP activation, most hits filed as activators; hit rate 0.2% among 280,000; AID 1865; further: % of control where 0% means no effect; nearly all actives have a fitted effect of over 60% in size
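Derepression of a silenced CMV-GFP reporter in murine LDR cells is scored by enumerating GFP-positive cells with a laser-scanning microplate cytometer after 30 hours of treatment at 37 C.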
LMNA splice mod: modulators of lamin A splicing; HeLa LMNA splicing GFP/RFP minigene ratio, 48 h; Potency, µM (series often up to 46.1 µM), for the others: top-dose ratio change, negative = inhibition, usual class: inhibitors; hit rate 0.01% among 200,000; AID 1487; active means well fitted inhibition curve with a large enough effect in the signal ratio, with a control signal flat, not every such curve was filed as active; inconclusive means small, poorly fitted or top-dose-only effect, or effect the other way, or a change in a side signal; the % refers to the signal ratio; further: on the % scale 0 is the no-effect control and ±100 the full control effect
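S3 HeLa cells stably expressing lamin A-EGFP splicing minigene plus DsRed2, 600 cells/well, 48 h compound exposure at 37C. Laser-scanning cytometry; analysed as GFP (500-530 nm)/RFP (575-640 nm) total intensity ratio; 0.5% DMSO vehicle.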
HttQ103 aggreg: mutant huntingtin aggregation inhibition | PC12 HttQ103-GFP aggregates, Acumen cytometry, 40 h | AID 1688 | hit rate 1.1% among 220,000 | Potency, µM (highest dose often 46.1 µM), for the others: top-dose activity change, negative = inhibition, most hits filed as inhibitors; further: on the % scale 0 is the no-effect control and ±100 the full control effect; nearly all actives have a fitted effect of over 60% in size
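Compounds (qHTS titration) were added to PC12 cells expressing an ecdysone-driven HTT exon 1 Q103–GFP fusion after induction with 100 nM tebufenozide. Aggregate formation was measured as GFP objects in cell lysates.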
NPSR antag: blocks cAMP signaling of the human neuropeptide S receptor | Q6W5P4 | CHO-NPSR cells, cAMP TR-FRET, antagonist mode | Potency, µM (series often up to 38.3 µM), for the others: at the top dose activity change, negative = inhibition, most hits filed as inhibitors | hit rate 1% among 220,000; further: on the % scale 0 is the no-effect control and ±100 the full control effect; nearly all actives have a fitted effect of over 50% in size
Target sequence (Q6W5P4 whole entry, looked up): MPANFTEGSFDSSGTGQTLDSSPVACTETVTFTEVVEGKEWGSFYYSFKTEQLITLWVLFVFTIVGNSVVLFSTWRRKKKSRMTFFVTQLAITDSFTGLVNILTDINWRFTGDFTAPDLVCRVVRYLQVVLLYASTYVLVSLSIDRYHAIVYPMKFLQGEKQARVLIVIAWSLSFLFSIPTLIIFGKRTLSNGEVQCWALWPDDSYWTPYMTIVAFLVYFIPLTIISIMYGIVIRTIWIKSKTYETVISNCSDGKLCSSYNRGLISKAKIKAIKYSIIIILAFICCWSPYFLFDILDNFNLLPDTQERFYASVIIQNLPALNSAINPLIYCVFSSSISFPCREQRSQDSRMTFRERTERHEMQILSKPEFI
HTT cytoprotect: cytoprotection in Huntington HTT-Q103 PC12 cell model. Potency, µM (doses to about 56.4 µM), for inactives: cytoprotection (ATP increase), usual class: activators. hit rate 0.14% among 230,000. AID 1471. PC12 HTT-Q103 induced, cytoprotection, ATP luminescence, 40 h; further: % of control where 0% means no effect; nearly all actives have a fitted effect of over 45% in size
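Rat PC12, Q103 Htt exon1-GFP fusion, ecdysone promoter; tebufenozide inducer 100 nM final; compound titration; qHTS, 1500 cells/well; ATPlite luminescent read.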
Numbers without * were called inactive; ! = a repeat was not active; [ ] = remark or other dose. Rows were chosen to be rich in hits. Some 1.5% of all compounds tested hit in one or more screens of this group. Unless noted, the call rests on the fitted dose curve; in most records, active means well fitted curve in the direction sought with a large enough effect; inconclusive means small, poorly fitted or top-dose-only effect, or another doubt; inactive means no such curve, though single readings can be large; an effect the other way counts as inactive or inconclusive. Potency means the concentration at half of the fitted maximal effect.

CCN1CCN(Cc2c(O)ccc3c2O/C(=C\c2ccc(C)cc2)C3=O)CC1 was read as Epigenetic derep 1%, LMNA splice mod inconclusive, HttQ103 aggreg 13%, NPSR antag 10µM* and HTT cytoprotect 4%[10 µM].
COc1cccc(CNC(=O)c2c(O)nc3ccccn3c2=O)c1 was read as Epigenetic derep 1%.
For COC(=O)C1(C(=O)OC)C[C@@H]2CON=C2[C@H]1c1ccccc1 the results were Epigenetic derep 0% and HTT cytoprotect 20µM*!.
For NC(Cc1c[nH]c2ccccc12)C(=O)O (configuration not stated) the results were Epigenetic derep -1%.
O=C(N/N=C/c1cc(Br)ccc1O)c1ccccc1Cl was read as Epigenetic derep 3%, LMNA splice mod inconclusive, HttQ103 aggreg 4µM* and NPSR antag -39%.
For COc1ccc(OC)c2c1C(=O)C(Cl)=C(Cl)C2=O the results were Epigenetic derep 0%, HttQ103 aggreg inconclusive, NPSR antag 6.3µM* and HTT cytoprotect -93%[10 µM].
For CC(=O)Nc1ccc(SCC(=O)c2cc(C)n(-c3ccccc3)c2C)cc1 the results were Epigenetic derep 0%, LMNA splice mod inconclusive, HttQ103 aggreg -11%, NPSR antag -12%[46.1 µM] and HTT cytoprotect 9%[10 µM].
`O=C1c2c(O)ccc(O)c2C(=O)c2c(NCCNCCO)ccc(NCCNCCO)c21` gave Epigenetic derep 13µM*!, LMNA splice mod inconclusive, HttQ103 aggreg 10µM*, NPSR antag 10µM* and HTT cytoprotect -274%.
For CCC(=O)N(C1=C(NC)C(=O)c2ccccc2C1=O)C(C)C the results were Epigenetic derep 1%, HttQ103 aggreg 28µM*, NPSR antag 11% and HTT cytoprotect -110%.
For C/C(=N\NC(=O)c1cc(-c2cccs2)nc2ccccc12)c1ccccn1 the results were Epigenetic derep inconclusive, LMNA splice mod inconclusive, HttQ103 aggreg 0.89µM*, NPSR antag -32% and HTT cytoprotect -131%.
O=S(Cc1ccc(Br)cc1)Cc1nnc(SCc2c(Cl)cccc2Cl)n1-c1ccccc1 (configuration not stated) was read as Epigenetic derep 0%, LMNA splice mod inconclusive, HttQ103 aggreg 22µM*, NPSR antag 10µM* and HTT cytoprotect inconclusive.
`Cc1cc2cc(CN(Cc3ccc4c(c3)OCO4)Cc3nnnn3C3CCCC3)c(=O)[nH]c2cc1C` gave Epigenetic derep 2%, LMNA splice mod 2%, HttQ103 aggreg 0%, NPSR antag inconclusive and HTT cytoprotect -16%[10 µM].
COc1cccc(Cn2c(=O)cnc3cnc(Nc4ccccc4)nc32)c1 was read as LMNA splice mod inconclusive and HTT cytoprotect -42%.
CC(C)C(=O)NC(c1cccs1)c1cc([N+](=O)[O-])c2cccnc2c1O (configuration not stated) was read as Epigenetic derep inconclusive, LMNA splice mod inconclusive, HttQ103 aggreg 2µM*, NPSR antag -11% and HTT cytoprotect -49%[10 µM].
Screening O=C1C=CCC(/C=C/c2ccccc2)O1 (configuration not stated) returned Epigenetic derep 6%, LMNA splice mod inconclusive, HttQ103 aggreg 10µM* and NPSR antag 16%.
O=C(N/N=C/c1ccco1)c1cccc(N2CCCC2=O)c1 was read as Epigenetic derep 0%, LMNA splice mod -10%, HttQ103 aggreg 12%, NPSR antag 13% and HTT cytoprotect -12%[1.9 µM].
For CC1(C)Cc2c(C#N)c(N3CCN(C(=O)c4ccccc4Cl)CC3)nc(-c3ccco3)c2CS1 the results were Epigenetic derep -1%, LMNA splice mod 8%, HttQ103 aggreg 0%, NPSR antag inconclusive and HTT cytoprotect -22%.
CC[C@H]1CN(C)[C@H]2Cc3c([nH]c4ccccc34)C(=O)C[C@H]1[C@H]2C(=O)OC was read as HTT cytoprotect -9%[10 µM].
Screening NCS(=O)(=O)O returned HTT cytoprotect -7%[10 µM].
Screening COC(=O)C1=C(C)N(Cc2ccccc2)[C@]23O[C@](C(=O)OC)(C(=O)N2C1c1ccccc1)C(C(=O)OC)C3C(=O)OC (some centres not stated) returned Epigenetic derep 0%[10.1 µM] and HTT cytoprotect -6%[10 µM].
O=c1c2ccccc2nc(-c2ccc(Cl)cc2)n1CCCCOc1ccc(F)cc1 was read as Epigenetic derep 0%.
`O=C(O)CSc1nc(-c2cccs2)cc(C(F)(F)F)n1` gave Epigenetic derep 0% and NPSR antag -16%.
For O=C(N/N=C/c1cc(Br)ccc1O)c1cccc(N2CCCC2=O)c1 the results were Epigenetic derep 1%, LMNA splice mod inconclusive, HttQ103 aggreg 2.2µM* and NPSR antag -30%.
O=c1c2ccccc2cnn1-c1ccc2ccccc2c1 was read as Epigenetic derep 0%, LMNA splice mod -21%, HttQ103 aggreg 2%, NPSR antag -13%[46.1 µM] and HTT cytoprotect -71%.
CC1=Nc2ccccc2/C1=C\c1nc(-c2ccccc2)oc1O was read as Epigenetic derep 0%, LMNA splice mod 1%, HttQ103 aggreg 9%, NPSR antag -27%[46.1 µM] and HTT cytoprotect inconclusive.
Screening COc1cc(NCCCCCCCN)c2ncccc2c1 returned Epigenetic derep -4%, LMNA splice mod inconclusive, HttQ103 aggreg 1.8µM*, NPSR antag 18%[46.1 µM] and HTT cytoprotect -91%[10 µM].
`CCN1CCN(CCNC(=O)C2CCCN(Cc3nc(-c4cccc(Cl)c4)oc3C)C2)CC1` (configuration not stated) gave Epigenetic derep 1%, LMNA splice mod -3%, HttQ103 aggreg inconclusive, NPSR antag 8%[46.1 µM] and HTT cytoprotect -34%.
For c1csc(CCNc2ncnc3sc4c(c23)CCC4)c1 the results were Epigenetic derep -6%, LMNA splice mod inconclusive, HttQ103 aggreg 7.9µM*, NPSR antag -17%[46.1 µM] and HTT cytoprotect -6%.
Cc1nn(CCC(=O)O)c2nc(-c3cccnc3)cc(C(F)(F)F)c12 was read as Epigenetic derep -1%, LMNA splice mod inconclusive, HttQ103 aggreg -5%, NPSR antag -26%[46.1 µM] and HTT cytoprotect -23%[10 µM].
For CCc1ccc(/C=C2\Oc3c(ccc(O)c3CN3CCN(C)CC3)C2=O)cc1 the results were Epigenetic derep 1%, HttQ103 aggreg -11%[9.22 µM], NPSR antag 10µM* and HTT cytoprotect -26%[10 µM].
Screening Cc1noc(C)c1CSCC(=O)N1CCN(c2ccc(F)cc2)CC1 returned Epigenetic derep -3%, LMNA splice mod inconclusive, HttQ103 aggreg 7.9µM*, NPSR antag -14%[46.1 µM] and HTT cytoprotect 8%[10 µM].
